A selection: hits, their analogues and other compounds. The true share with any hit is near 1.4%.
MIN6 prolif = inducers of MIN6 beta-cell proliferation, primary screen, ATP luminescence, uHTS | MIN6 cells proliferation, ATPlite luminescence, 48 h; cells starved in 0.2% serum; 100% = growth in 10% serum | proliferation, % at 10 µM | 0.29% of 330,000 active | AID 2380, 2010;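 active = compounds whose signal lies at least 3.5 SD above the mean of all wells on their plate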
HTR5A ag = HTR5A agonists in luminescence cell assay, primary screen, counter-screen for OPRM1-OPRD1 heterodimer agonist project, full-deck HTS | activation, % at 9.3 µM | cell-based | 0.61% of 340,000 active; in the data active = activation mostly above about 9.5%, no sharp cut-off; inactive = mostly below about 7.6%
Target sequence (P47898 whole entry, looked up): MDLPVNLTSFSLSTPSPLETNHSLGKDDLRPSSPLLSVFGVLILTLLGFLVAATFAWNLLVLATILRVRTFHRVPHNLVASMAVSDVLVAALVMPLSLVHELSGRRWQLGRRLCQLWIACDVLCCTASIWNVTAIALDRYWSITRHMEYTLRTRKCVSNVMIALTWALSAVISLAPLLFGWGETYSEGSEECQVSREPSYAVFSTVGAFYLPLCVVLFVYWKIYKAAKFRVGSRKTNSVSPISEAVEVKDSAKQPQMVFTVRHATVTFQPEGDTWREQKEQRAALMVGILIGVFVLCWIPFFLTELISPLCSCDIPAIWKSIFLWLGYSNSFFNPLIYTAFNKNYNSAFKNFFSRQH
HTR5A inv ag = HTR5A inverse agonists in luminescence cell assay, primary screen, counter-screen for OPRM1-OPRD1 heterodimer inverse agonist project, full-deck HTS; 5-hydroxytryptamine receptor 5A (Homo sapiens), P47898; HTR5A cell line, inverse agonism; inhibition, % at 9.3 µM; AID 504634, 2011; 0.083% of 340,000 active; in the data active = inhibition mostly above about 23%, no sharp cut-off; inactive = mostly below about 18%
OPRM1-OPRD1 inv = inverse agonists of MOR-DOR heterodimerization, primary screen, cell-based, luminescence; cell-based MOR-DOR heterodimer luminescence, inverse agonism; inhibition, % at 9.3 µM; 0.21% of 340,000 active; Mu-type opioid receptor (Homo sapiens) + Delta-type opioid receptor (Homo sapiens), …; in the data active = inhibition above about 22%, passing the limit was not always enough
pCIP destab = p/CIP-EGFP fusion destabilizers, primary screen, fluorescence, F442A cells; 16 h; decrease of EGFP signal, % at 10 µM; 0.01% of 290,000 active; AID 1984, 2009;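 active = EGFP signal decrease of at least 30% at 10 µM or well 3 SD below plate mean, unless failing retest; inactive = the rest, including hits failing retest or dose response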
MOR-DOR ag-1 = agonists of OPRM1-OPRD1 heterodimerization, primary screen, cell-based, luminescence; Mu-type opioid receptor (Homo sapiens) + Delta-type opioid receptor (Homo sapiens), …; cells; activation, % at 9.3 µM; 0.3% of 340,000 active; AID 504326, 2011
MOR-DOR ag-2 = OPRM1-OPRD1 heterodimerization promoters, counter-screen for HTR5A agonist project, cell-based, luminescence | shares compounds with HTR5A ag | U2OS counter-screen cells, complementation luminescence, 3 h | activation, % at 9.3 µM | 13% of 800 active
HTR5A ag conf = HTR5A agonists, retest of hits, confirmation, cell-based, luminescence; shares compounds with HTR5A ag; HTR5A agonist cell assay; activation, % at 9.3 µM; 17% of 800 active; in the data active = activation above about 17%
Numbers stand for hits; n = inactive; x = no result given. Rule as the data show it, unless noted: active = activation above about 18%; inactive = the rest.

SMILES | MIN6 prolif | HTR5A ag | HTR5A inv ag | OPRM1-OPRD1 inv | pCIP destab | MOR-DOR ag-1 | MOR-DOR ag-2 | HTR5A ag conf
Cc1ccc2nc(NC(=O)Cc3cccs3)sc2c1 | n | n | n | n | n | n | x | x
COc1ccccc1N1CCN(C(=O)c2cccc(C(=O)N3CCN(c4ccccc4OC)CC3)c2)CC1 | n | 15 | n | n | n | n | n | n
Cc1c(NC(=O)C(C)OC(=O)Cc2ccc(F)cc2)c(=O)n(-c2ccccc2)n1C (stereo unspecified) | n | n | n | n | x | n | x | x
Cc1c(C(=O)OC(C)C)sc(NC(=O)c2cnccn2)c1C(=O)OC(C)C | x | n | n | n | x | n | x | x
O=C(CNS(=O)(=O)c1ccccc1)N1CCCC1 | n | n | n | n | n | n | x | x
O=C(CN1C(=O)CSc2ncccc21)NCCN1CCOCC1 | n | 16 | n | n | n | n | n | n
O=c1[nH][nH]c(=S)n1-c1ccccc1C(F)(F)F | x | x | x | x | n | x | x | x
COc1ccc(C2=CC(=O)C[C@H](c3ccc(F)cc3)C2)c(OC)c1 | n | n | n | n | x | n | x | x
CCc1cc2ccccc2nc1SCC(=O)Nc1cc(C)on1 | n | 26 | n | n | n | n | n | n
CCCCC1(Br)C(=O)N(c2ccccc2)N(c2ccccc2)C1=O | n | 16 | n | n | x | n | n | n
COc1ccc(-c2csc(NC(C)c3nc4cc(C(=O)NCCCO)ccc4n3Cc3ccc(C)cc3)n2)cc1 (stereo unspecified) | n | 30.4 | n | n | x | n | n | 38.2
O=S(=O)(NCc1ccc(F)cc1)c1cccc(S(=O)(=O)N2CCOCC2)c1 | n | 20 | n | n | n | n | n | n
COc1ccc(N(CC(=O)NCCSc2ccccn2)S(=O)(=O)c2ccccc2)c(OC)c1 | n | 19.3 | n | n | n | n | n | 20.8
CC(C)N(C(=O)COC(=O)c1ccccc1C(=O)c1ccc(Cl)c([N+](=O)[O-])c1)C(C)C | n | n | n | n | n | n | x | x
COc1cc(C(=O)O)ccc1OCc1ccncc1 | n | 15.9 | n | n | n | n | n | n
COc1c(C(=O)NC(=S)Nc2nnn(C)n2)cc2ccccc2c1Br | n | n | n | n | n | n | x | x
O=C(CS(=O)(=O)c1ccc(F)cc1)Nc1nnc(-c2ccccc2Cl)o1 | n | 34 | n | n | x | n | n | n
CCC(Oc1ccccc1)C(=O)Nc1ccc(C)c(S(=O)(=O)N2CCOCC2)c1 (stereo unspecified) | n | n | n | n | x | n | x | x
CN1CCN(CC(C)(C)NS(=O)(=O)c2ccccc2)CC1 | n | n | n | n | x | n | x | x
COc1ccccc1CN(C)C(=O)CN1CCN(C(=O)c2cccs2)CC1 | n | 15 | n | n | x | n | n | 32
Cc1ccc(NC(=O)CN2C(=S)NC(C)(C)CC2C)cc1Cl (stereo unspecified) | n | n | n | n | n | n | x | x
O=C(C1=COCCO1)N1CCN(c2nc3ccc([N+](=O)[O-])cc3s2)CC1 | n | 16 | n | n | x | n | 83 | n
CC(=O)Oc1cc(C(=O)OCC(=O)NC23CC4CC(CC(C4)C2)C3)cc(OC(C)=O)c1OC(C)=O | x | n | n | n | x | n | x | x
COc1cccc2sc(N3CCN(C(=O)c4ccco4)CC3)nc12 | n | 18.7 | n | n | x | n | 18.9 | n
O=c1[nH]c2ccccc2cc1-c1nnn(-c2ccccc2)n1 | n | 21 | n | n | x | n | 59 | n
SMILES | MIN6 prolif | HTR5A ag | HTR5A inv ag | OPRM1-OPRD1 inv | pCIP destab | MOR-DOR ag-1 | MOR-DOR ag-2 | HTR5A ag conf
O=C(CCN=C1NS(=O)(=O)c2ccccc21)OCC(=O)c1ccccc1Cl | n | n | n | n | x | n | x | x
Cc1c(C(=O)Nc2ccncc2)sc2nc(-c3ccc(F)cc3)cn12 | n | 19.4 | n | n | n | n | n | n
CCOc1ccc(OCCNC(=O)C(NC(=O)c2c(F)cccc2F)C(C)C)cc1 (stereo unspecified) | n | n | n | n | x | n | x | x
CN(Cc1ccccc1Cl)C(=O)c1cnccc1C(F)(F)F | n | 15 | n | n | n | n | n | n
CCCCCCCCCCOC(=O)Cn1c(COc2ccccc2OC)[n+](C)c2ccccc21 | n | 14 | n | n | n | n | 37 | n
COc1ccccc1CNC(=S)Nc1ccc2nc(N3CCN(C)CC3)cc(C)c2c1 | n | 70 | n | n | n | n | n | 70
Cc1ccc2[nH]c(C)c(/C=N/Nc3nc4ccccc4s3)c2c1 | n | 20.1 | n | n | n | n | n | n
CN(Cc1ccccc1)C(=O)COC(=O)CCN1C(=O)C2CC=CCC2C1=O (stereo unspecified) | n | n | n | n | x | n | x | x
CN1C(=O)c2cccc3c(S(=O)(=O)N4CCCC4C(=O)O)ccc1c23 (stereo unspecified) | n | 17 | n | n | n | n | n | n
COc1cccc(NC(=O)CSc2nc(C3CC3)nc3ccccc23)c1 | n | n | n | n | n | n | x | x
C/C(=N\NC(=O)CNc1ccccc1)c1ccccc1 | n | 18 | n | n | n | n | n | n
C=C1CCc2c([nH]c3ccc(OCC(C)C)cc23)C1=O | n | 22.2 | n | n | n | n | n | n
Cn1c(N/N=C2\CCCc3ccccc32)nc2c1c(=O)n(Cc1ccc(F)cc1)c(=O)n2C | x | 14.9 | n | n | n | n | n | n
O=C(Cn1cc(COc2c(F)c(F)cc(F)c2F)nn1)c1ccc(O)cc1 | x | n | n | n | x | n | x | x
COc1ccccc1CC(NC(C)=O)C(=O)N1CCN(C(=O)c2cccs2)CC1 (stereo unspecified) | n | n | n | n | n | n | x | x
O=C(CN1C(=O)NC2(CCCCCC2)C1=O)NCc1ccccc1Cl | n | n | n | n | x | n | x | x
COc1ccc(CNC(=O)Cn2cc(C)c(=O)[nH]c2=O)cc1 | x | n | n | n | x | n | x | x
Cc1cc(C)c(OCCCCNCc2ccccc2)c(Cl)c1 | n | 19 | n | n | n | n | n | n
N#Cc1ccc(OCC(=O)N2CCN(c3ccc(C(F)(F)F)cn3)CC2)cc1 | n | 18.6 | n | n | x | n | n | n
COc1ccc(Nc2nnc(Cc3ccccc3)c(=O)[nH]2)c(OC)c1 | n | 16.9 | n | n | n | n | n | n
CC(=O)Nc1ccc(C(=O)OCC(=O)c2cccc([N+](=O)[O-])c2)cc1 | n | n | n | n | n | n | x | x
CC(=O)c1cc2c(cc1NC(=O)Cc1c(C)noc1C)OCO2 | n | n | n | n | x | n | x | x
